This passage reports outcome and AC50 results from PubChem BioAssay (EPA / NIEHS).

The nature of assay [1]: ATG_NFI_CIS: Attagene CIS-FACTORIAL HepG2 Assay for human Nuclear Factor I (NFI) (AID 2282989). The conditions noted are these: HepG2 cis-regulatory reporter, NFI response element transcription; actives raise or lower the signal. Summed up: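 Read-out: reporter mRNA via RT-PCR plus capillary electrophoresis with fluorescence detection. Transiently transfected HepG2 (endogenous TF activity on cis promoters), 24 h compound exposure; gain or loss of signal fitted against DMSO.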

Assay [2] addresses Myc proto-oncogene protein (Homo sapiens) (UniProt P01106). Nature of the assay: ATG_Myc_CIS: Attagene CIS-FACTORIAL HepG2 Assay for human Myelocytomatosis (Myc) Proto-Oncogene Transcription Factor (AID 2282990). The note with it: HepG2, Attagene cis-reporter transcription factor activity; actives raise or lower the signal. The essentials: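 After 24 h chemical treatment of HepG2 cells carrying multiplexed cis-regulated reporter constructs, reporter transcripts quantified by RT-PCR and capillary electrophoresis of fluorescent fragments. Gain or loss fitted against DMSO baseline.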

The nature of assay [3]: ATG_Oct_MLP_CIS: Attagene CIS-FACTORIAL HepG2 Assay for human Octamer-Binding Transcription Factor (Oct) (AID 2282993). The note with it: HepG2 Attagene cis-factorial Oct reporter, mRNA; actives raise or lower the signal. Summed up:
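Read-out: reporter mRNA via RT-PCR plus capillary electrophoresis of 6-FAM-labelled fragments. Transiently transfected HepG2, 24 h exposure, endogenous TF activity on cis elements. Gain or loss of signal fitted relative to DMSO.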

Assay [4] concerns the target human Peroxisome Proliferator-activated Receptor alpha (PPARa), PPARA (gene 5465) (UniProt Q07869). Nature of the assay: ATG_PPARa_TRANS: Attagene TRANS-FACTORIAL HepG2 Assay for human Peroxisome Proliferator-activated Receptor alpha (PPARa) (AID 2283001; active = hit-call score of the fitted dose curve at least 0.9, where 1 is the maximum;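 as to AC50: potency for gain of reporter signal over DMSO so agonist or activator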). Summed up:
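Read-out is fluorescence of reporter cDNA fragments resolved by capillary electrophoresis after RT-PCR. Human HepG2 liver cells carried transfected PPARa-Gal4 chimera and GAL4-UAS reporter units, treated 24 h; activity scored as increase over DMSO.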

The target in assay [5] is human Peroxisome Proliferator-activated Receptor delta (PPARd), PPARD (gene 5467) (UniProt Q03181). Description: ATG_PPARd_TRANS: Attagene TRANS-FACTORIAL HepG2 Assay for human Peroxisome Proliferator-activated Receptor delta (PPARd) (AID 2283002; active = hit-call score of the fitted dose curve at least 0.9, where 1 is the maximum). The essentials:
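Read-out is induced reporter mRNA, quantified by RT-PCR with fluorescent labelling and capillary electrophoresis after 24 h dosing. Cells are HepG2 transiently carrying multiple GAL4-UAS reporter units driven by exogenous NR-GAL4 chimeras; DMSO serves as baseline.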

In assay [6] the target is human RAR-related Orphan Receptor beta (RORb), RORB (gene 6096) (UniProt Q92753). Nature of the assay: ATG_RORb_TRANS: Attagene TRANS-FACTORIAL HepG2 Assay for human RAR-related Orphan Receptor beta (RORb) (AID 2283010; active = hit-call score of the fitted dose curve at least 0.9, where 1 is the maximum). The essentials:
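HepG2 cells transiently transfected with GAL4-UAS reporter units expressing chimeric NR-Gal4 protein; reporter mRNA measured 24 h after dosing by RT-PCR, 6-FAM labelling and capillary electrophoresis. Gain-of-signal fitted relative to DMSO baseline.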

Assay [7] addresses human RAR-related Orphan Receptor gamma (RORg), RORC (gene 6097) (UniProt P51449). Nature of the assay: ATG_RORg_TRANS: Attagene TRANS-FACTORIAL HepG2 Assay for human RAR-related Orphan Receptor gamma (RORg) (AID 2283011; active = hit-call score of the fitted dose curve at least 0.9, where 1 is the maximum). Summed up:
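First, HepG2 liver cells were transfected with GAL4-UAS-driven reporter constructs and the RORg-Gal4 fusion. Next, they were treated with chemical for 24 h. Finally, reporter mRNA was quantified by RT-PCR and capillary electrophoresis, with upward activity fitted against DMSO.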

A short description of assay [8]: ATG_NRF2_ARE_CIS: Attagene CIS-FACTORIAL HepG2 Assay for human Nuclear Factor Erythroid 2 Related Factor 2 (NFR2) response to Antioxidant Response Elements (ARE) (AID 2282992).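 As to AC50: reporter mRNA level measured by RT-PCR and capillary electrophoresis fluorescence.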 The note with it: HepG2 Attagene ARE/NRF2 reporter, transcription factor activity; actives raise or lower the signal. Summed up:
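Transient MRTU transfection of HepG2; 24 h compound exposure; TriZol RNA, RT with oligo(dT), PCR, 6-FAM primer extension, HpaI cut, CE. Bidirectional fit vs DMSO.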

Assay [9] is described as follows: BSK_3C_TissueFactor: BioMAP Diversity Plus: 3C Assay for Tissue Factor Biomarker Activity (AID 2282997). The conditions noted are these: BioMAP 3C HUVEC, tissue factor biomarker readout; actives raise or lower the signal. Summed up: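 ELISA read-out of Tissue Factor levels on human umbilical vein endothelium collected 24 h after chemical dosing. Gain or loss of signal was fitted relative to DMSO.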

Assay [10] can be described thus: BSK_3C_uPAR: BioMAP Diversity Plus: 3C Assay for Urokinase-type plasminogen activator receptor (uPAR) Biomarker Activity (AID 2282998). The note with it: BioMAP 3C HUVEC, uPAR biomarker ELISA; actives raise or lower the signal. The essentials: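 HUVEC primary cells; 24 h post-dose; uPAR by ELISA; gain or loss of signal fitted bidirectionally vs DMSO baseline.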
(In an ELISA, binding on a coated surface is turned into a signal by an enzyme label.)

The nature of assay [11]: BSK_3C_VCAM1: BioMAP Diversity Plus: 3C Assay for Vascular cell adhesion molecule 1 (VCAM1) Biomarker Activity (AID 2282999). The conditions noted are these: BioMAP 3C HUVEC, VCAM1 ELISA, cytokine-stimulated; actives raise or lower the signal. Summed up: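 Endothelial cells from human umbilical vein are treated with test chemical. At 24 h, VCAM-1 is measured by ELISA, and responses in either direction are fitted relative to DMSO.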

Assay [12] can be described thus: BSK_4H_Eotaxin3: BioMAP Diversity Plus: 4H Assay for Eotaxin 3 Biomarker Activity (AID 2283000).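 As to outcome: CCL26 protein level quantified by ELISA in parallel with SRB cytotoxicity check.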 The note with it: primary human endothelial cells (HUVEC); actives raise or lower the signal. Summed up:
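Chemicals were added to human umbilical vein endothelium cultures, and Eotaxin-3 was quantified by ELISA at 24 h. Values were derived by bidirectional fitting with DMSO serving as negative control and activity baseline.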

Read-out in assay [13]: Intercellular Adhesion Molecule 1 (ICAM1), ICAM1 (gene 3383)
Nature of the assay: BSK_3C_ICAM1: BioMAP Diversity Plus: 3C Assay for Intercellular Adhesion Molecule 1 (ICAM1) Biomarker Activity (AID 2283003). The note with it: primary human endothelial cells (HUVEC); actives raise or lower the signal. The essentials: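 HUVEC primary cells stimulated under 3C conditions; ICAM1 measured by ELISA 24 h after compound dosing. Curves fitted bidirectionally against the DMSO baseline. Overt cytotoxicity checked by SRB staining of parallel cultures.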

The target in assay [14] is Peroxisome proliferator-activated receptor gamma (Homo sapiens) (UniProt P37231). Description: ATG_PPARg_TRANS: Attagene TRANS-FACTORIAL HepG2 Assay for human Peroxisome Proliferator-activated Receptor-gamma (PPARg) (AID 2283007; active = hit-call score of the fitted dose curve at least 0.9, where 1 is the maximum). The essentials: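 Chimeric NR-Gal4 transactivation is measured in transiently transfected HepG2 cells by reporter mRNA induction at 24 h. Detection uses RT-PCR with fluorescent labelling and capillary electrophoresis; DMSO defines baseline.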

Assay [15] concerns the target Nuclear receptor subfamily 1 group I member 2 (Homo sapiens) (UniProt O75469). Nature of the assay: ATG_PXR_TRANS: Attagene TRANS-FACTORIAL HepG2 Assay for human Pregnane X Receptor (PXR) (AID 2283008; active = hit-call score of the fitted dose curve at least 0.9, where 1 is the maximum). The essentials: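 Read-out is fluorescence of labelled reporter cDNA fragments separated by capillary electrophoresis after RT-PCR and HpaI digestion. Source: HepG2 cells carrying PXR-GAL4/UAS reporter constructs, treated 24 h; activity fitted upward relative to DMSO.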

The nature of assay [16]: ATG_NF_kB_CIS: Attagene CIS-FACTORIAL HepG2 Assay for human Nuclear Factor Kappa B (NF-kB) (AID 2282991). The conditions noted are these: HepG2 Attagene cis-factorial NF-kB reporter mRNA; actives raise or lower the signal. The essentials:
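DMSO served as negative control and baseline for bidirectional curve fitting. Transiently transfected HepG2 cells were dosed for 24 h, then reporter transcripts were measured by RT-PCR with capillary electrophoresis detection.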

Assay [17] has as its target Cellular tumor antigen p53 (Homo sapiens) (UniProt P04637). Nature of the assay: ATG_p53_CIS: Attagene CIS-FACTORIAL HepG2 Assay for human p53 Transcription Factor (AID 2282994). The note with it: HepG2 p53 cis-element reporter, Attagene mRNA; actives raise or lower the signal. The essentials: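 HepG2, transient MRTU transfection (cis promoter elements, endogenous TFs); 24 h dosing; RNA isolation, RT-PCR, 6-FAM primer extension, HpaI digest, CE fluorescence; bidirectional fit vs DMSO.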

For assay [18], the target named is Retinoic acid receptor alpha (Homo sapiens) (UniProt P10276). Description: ATG_RARa_TRANS: Attagene TRANS-FACTORIAL HepG2 Assay for human Retinoic Acid Receptor alpha (RARa) (AID 2283005; active = hit-call score of the fitted dose curve at least 0.9, where 1 is the maximum). The essentials: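 Reporter transcripts, measured by RT-PCR with fluorescent labeling and capillary electrophoresis after 24 h dosing, reflect activity of an exogenous human RARa–GAL4 fusion in transiently transfected HepG2. Fitted for increase relative to DMSO.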

Assay [19] has as its target human Retinoic Acid Receptor gamma (RARg), RARG (gene 5916) (UniProt P13631). Description: ATG_RARg_TRANS: Attagene TRANS-FACTORIAL HepG2 Assay for human Retinoic Acid Receptor gamma (RARg) (AID 2283009; active = hit-call score of the fitted dose curve at least 0.9, where 1 is the maximum). The essentials: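 HepG2 transiently transfected with GAL4-UAS reporter units and chimeric NR-Gal4 constructs; 24 h compound exposure. Reporter mRNA quantified by RT-PCR, FAM labeling, HpaI digestion and capillary electrophoresis; gain-of-signal versus DMSO.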

Records with an inconclusive call do not appear. The source made the active and inactive calls. The calls were made as follows, unless noted: active = hit-call score of the fitted dose curve at least 0.9, where 1 is the maximum; inactive = score below 0.9.

Chain of Nuclear receptor subfamily 1 group I member 2 (Homo sapiens) (O75469 whole entry, looked up, the tested form may be a part): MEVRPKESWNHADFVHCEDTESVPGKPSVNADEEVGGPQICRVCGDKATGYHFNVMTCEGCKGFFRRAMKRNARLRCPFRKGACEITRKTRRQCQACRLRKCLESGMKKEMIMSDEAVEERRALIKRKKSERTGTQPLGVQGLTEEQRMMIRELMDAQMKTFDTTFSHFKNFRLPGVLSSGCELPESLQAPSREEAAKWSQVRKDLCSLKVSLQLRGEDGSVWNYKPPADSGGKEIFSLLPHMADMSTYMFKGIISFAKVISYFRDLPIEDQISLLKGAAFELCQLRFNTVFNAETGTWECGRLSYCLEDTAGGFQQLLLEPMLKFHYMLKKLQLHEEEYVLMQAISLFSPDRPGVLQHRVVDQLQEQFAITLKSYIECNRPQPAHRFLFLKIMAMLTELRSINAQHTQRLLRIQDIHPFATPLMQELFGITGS
Chain of Peroxisome proliferator-activated receptor gamma (Homo sapiens) (P37231 whole entry, looked up, the tested form may be a part): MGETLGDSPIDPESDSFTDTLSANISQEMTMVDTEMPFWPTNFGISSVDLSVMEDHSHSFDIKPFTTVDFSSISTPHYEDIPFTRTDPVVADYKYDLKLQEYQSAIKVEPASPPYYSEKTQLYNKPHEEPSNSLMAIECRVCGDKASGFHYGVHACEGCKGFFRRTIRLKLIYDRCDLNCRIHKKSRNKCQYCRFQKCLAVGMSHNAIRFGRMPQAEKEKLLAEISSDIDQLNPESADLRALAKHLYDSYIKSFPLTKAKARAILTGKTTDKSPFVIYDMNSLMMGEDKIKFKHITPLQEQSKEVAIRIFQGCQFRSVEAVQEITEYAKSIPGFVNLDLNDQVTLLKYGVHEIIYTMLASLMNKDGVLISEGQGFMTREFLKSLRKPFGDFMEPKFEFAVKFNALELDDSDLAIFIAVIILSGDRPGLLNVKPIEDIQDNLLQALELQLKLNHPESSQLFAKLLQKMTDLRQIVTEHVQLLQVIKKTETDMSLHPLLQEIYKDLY
Chain of human Peroxisome Proliferator-activated Receptor alpha (PPARa), PPARA (gene 5465) (Q07869 whole entry, looked up, the tested form may be a part): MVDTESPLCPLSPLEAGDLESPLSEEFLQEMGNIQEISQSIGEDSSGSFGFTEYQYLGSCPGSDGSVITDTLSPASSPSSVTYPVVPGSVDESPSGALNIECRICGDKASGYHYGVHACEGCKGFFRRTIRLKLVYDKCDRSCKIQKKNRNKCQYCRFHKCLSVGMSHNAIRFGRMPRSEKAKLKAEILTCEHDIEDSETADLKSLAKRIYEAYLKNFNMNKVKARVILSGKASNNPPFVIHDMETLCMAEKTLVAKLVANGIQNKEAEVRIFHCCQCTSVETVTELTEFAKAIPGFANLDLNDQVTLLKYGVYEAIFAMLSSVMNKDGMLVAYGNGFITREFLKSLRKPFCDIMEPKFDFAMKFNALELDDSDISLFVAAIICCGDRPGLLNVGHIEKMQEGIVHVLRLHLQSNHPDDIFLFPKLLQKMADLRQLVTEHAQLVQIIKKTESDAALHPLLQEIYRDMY
Chain of Myc proto-oncogene protein (Homo sapiens) (P01106 whole entry, looked up, the tested form may be a part): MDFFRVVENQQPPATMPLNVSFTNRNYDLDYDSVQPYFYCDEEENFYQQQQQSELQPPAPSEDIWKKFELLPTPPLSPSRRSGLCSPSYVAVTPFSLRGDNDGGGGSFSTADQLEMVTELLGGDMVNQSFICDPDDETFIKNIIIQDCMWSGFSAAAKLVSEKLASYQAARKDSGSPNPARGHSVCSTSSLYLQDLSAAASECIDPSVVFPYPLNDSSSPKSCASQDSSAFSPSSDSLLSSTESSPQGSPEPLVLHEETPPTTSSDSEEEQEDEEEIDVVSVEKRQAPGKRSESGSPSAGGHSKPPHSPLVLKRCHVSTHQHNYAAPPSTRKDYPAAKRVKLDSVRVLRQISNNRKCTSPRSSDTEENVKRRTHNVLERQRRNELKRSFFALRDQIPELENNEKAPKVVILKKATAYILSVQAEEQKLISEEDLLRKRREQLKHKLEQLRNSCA
Chain of human Peroxisome Proliferator-activated Receptor delta (PPARd), PPARD (gene 5467) (Q03181 whole entry, looked up, the tested form may be a part): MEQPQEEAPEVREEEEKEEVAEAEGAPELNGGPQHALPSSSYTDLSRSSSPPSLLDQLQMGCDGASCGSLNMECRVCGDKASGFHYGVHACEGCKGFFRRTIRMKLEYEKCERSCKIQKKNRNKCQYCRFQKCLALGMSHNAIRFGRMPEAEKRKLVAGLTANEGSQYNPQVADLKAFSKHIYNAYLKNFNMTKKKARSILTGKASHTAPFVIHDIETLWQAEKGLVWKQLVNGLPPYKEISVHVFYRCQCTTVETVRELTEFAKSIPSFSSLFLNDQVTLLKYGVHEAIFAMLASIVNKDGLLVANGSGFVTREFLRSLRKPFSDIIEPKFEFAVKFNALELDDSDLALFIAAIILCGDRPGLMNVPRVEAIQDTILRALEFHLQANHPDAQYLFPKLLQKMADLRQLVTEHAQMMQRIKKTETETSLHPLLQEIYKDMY
Chain of human RAR-related Orphan Receptor gamma (RORg), RORC (gene 6097) (P51449 whole entry, looked up, the tested form may be a part): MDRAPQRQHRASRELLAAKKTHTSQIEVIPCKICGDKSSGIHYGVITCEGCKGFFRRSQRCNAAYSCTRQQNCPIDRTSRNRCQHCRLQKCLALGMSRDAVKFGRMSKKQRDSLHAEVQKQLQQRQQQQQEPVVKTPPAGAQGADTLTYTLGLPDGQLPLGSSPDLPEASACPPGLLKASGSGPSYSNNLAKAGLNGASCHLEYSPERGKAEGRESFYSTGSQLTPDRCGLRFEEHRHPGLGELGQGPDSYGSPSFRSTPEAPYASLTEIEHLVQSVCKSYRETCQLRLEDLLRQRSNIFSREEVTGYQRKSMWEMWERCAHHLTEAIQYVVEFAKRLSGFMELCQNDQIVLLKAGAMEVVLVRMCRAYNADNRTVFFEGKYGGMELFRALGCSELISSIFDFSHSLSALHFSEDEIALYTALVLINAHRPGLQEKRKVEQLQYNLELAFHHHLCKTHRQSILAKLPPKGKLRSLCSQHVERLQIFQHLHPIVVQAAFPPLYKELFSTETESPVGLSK
Chain of human RAR-related Orphan Receptor beta (RORb), RORB (gene 6096) (Q92753 whole entry, looked up, the tested form may be a part): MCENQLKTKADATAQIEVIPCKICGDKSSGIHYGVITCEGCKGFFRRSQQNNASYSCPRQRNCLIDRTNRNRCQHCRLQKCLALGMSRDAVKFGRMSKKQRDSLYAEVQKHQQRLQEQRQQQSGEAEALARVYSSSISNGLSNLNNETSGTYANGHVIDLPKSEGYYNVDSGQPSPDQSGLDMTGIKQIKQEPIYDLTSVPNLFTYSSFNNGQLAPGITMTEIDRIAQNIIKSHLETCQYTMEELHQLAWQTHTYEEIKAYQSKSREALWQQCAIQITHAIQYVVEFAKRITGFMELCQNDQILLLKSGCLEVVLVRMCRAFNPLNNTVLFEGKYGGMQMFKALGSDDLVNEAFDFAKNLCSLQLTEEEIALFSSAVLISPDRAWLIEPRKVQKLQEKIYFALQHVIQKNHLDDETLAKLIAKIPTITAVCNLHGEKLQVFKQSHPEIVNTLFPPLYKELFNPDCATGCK
Chain of human Retinoic Acid Receptor gamma (RARg), RARG (gene 5916) (P13631 whole entry, looked up, the tested form may be a part): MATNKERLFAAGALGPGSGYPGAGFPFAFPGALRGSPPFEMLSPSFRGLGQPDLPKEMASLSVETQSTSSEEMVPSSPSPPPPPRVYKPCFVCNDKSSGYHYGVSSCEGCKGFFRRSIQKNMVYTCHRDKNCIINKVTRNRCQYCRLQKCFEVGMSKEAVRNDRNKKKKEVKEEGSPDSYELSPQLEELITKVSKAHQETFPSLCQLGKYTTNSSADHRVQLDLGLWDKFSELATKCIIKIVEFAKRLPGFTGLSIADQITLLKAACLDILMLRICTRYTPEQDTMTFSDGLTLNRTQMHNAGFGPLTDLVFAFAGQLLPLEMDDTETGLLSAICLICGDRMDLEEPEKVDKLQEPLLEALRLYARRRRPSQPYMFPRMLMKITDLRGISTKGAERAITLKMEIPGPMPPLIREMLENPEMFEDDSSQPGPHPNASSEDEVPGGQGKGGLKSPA
Chain of Retinoic acid receptor alpha (Homo sapiens) (P10276 whole entry, looked up, the tested form may be a part): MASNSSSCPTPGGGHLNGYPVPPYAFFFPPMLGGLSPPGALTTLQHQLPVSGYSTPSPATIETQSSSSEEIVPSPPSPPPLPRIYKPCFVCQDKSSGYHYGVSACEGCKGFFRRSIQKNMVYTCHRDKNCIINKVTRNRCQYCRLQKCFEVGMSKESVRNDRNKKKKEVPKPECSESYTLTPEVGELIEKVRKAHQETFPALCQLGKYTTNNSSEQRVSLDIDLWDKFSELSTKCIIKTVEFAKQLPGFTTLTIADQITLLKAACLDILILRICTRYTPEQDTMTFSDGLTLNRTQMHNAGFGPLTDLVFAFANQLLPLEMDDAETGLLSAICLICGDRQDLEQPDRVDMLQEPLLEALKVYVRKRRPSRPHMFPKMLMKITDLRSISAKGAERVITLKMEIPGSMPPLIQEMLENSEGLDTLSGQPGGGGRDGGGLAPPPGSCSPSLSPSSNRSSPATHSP
Chain of Cellular tumor antigen p53 (Homo sapiens) (P04637 whole entry, looked up): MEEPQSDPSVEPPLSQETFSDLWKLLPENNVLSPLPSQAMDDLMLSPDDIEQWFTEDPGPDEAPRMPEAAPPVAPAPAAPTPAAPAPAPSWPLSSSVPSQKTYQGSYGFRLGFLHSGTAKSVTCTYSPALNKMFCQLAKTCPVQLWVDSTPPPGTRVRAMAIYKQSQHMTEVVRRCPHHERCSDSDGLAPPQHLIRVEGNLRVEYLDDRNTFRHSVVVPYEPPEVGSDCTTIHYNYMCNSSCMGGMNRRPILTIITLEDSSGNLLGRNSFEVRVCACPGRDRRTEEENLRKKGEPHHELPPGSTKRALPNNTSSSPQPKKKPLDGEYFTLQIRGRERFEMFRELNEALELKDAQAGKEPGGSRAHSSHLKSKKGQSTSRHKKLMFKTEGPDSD

In the case of `CCCCOCCOCCOCCOCCO`, the result in [1], in [2], in assay [3], in [4], in assay [5] and in assay [6] was inactive. The molecule was classed as inactive in assay [7].
Take `NCCCN1CCOCC1`: the molecule was called inactive in [1], in assay [2], in assay [8], in [3], in [4] and in assay [5].
For orientation: AC50 means the midpoint of the concentration-response curve, whichever way the signal moves. In the case of `O=C1CCCCCCCCCCCCCCO1`, the outcome in assay [1], in [2], in assay [6] and in assay [7] was inactive. Further, the AC50 in assay [3] was 69.4 µM (active); in assay [9], 26.5 µM (active); in assay [10], 20 µM (active); in assay [11], 17.9 µM (active); in [12], 27.3 µM (active); in assay [4], 100 µM (active). Further, the AC50 is 179 µM (active) in [5], 28.6 µM (active) in assay [13], 60.1 µM (active) in [14] and 48.3 µM (active) in assay [15].
As for `CC(C)C1CCC(O)CC1` (configuration not stated), the call in assay [1], in [2], in [3], in assay [14] and in [15] was inactive.
On to `NCCNCCN`, for which the molecule was classed as inactive in assay [1], in assay [16], in [8], in [3], in assay [17] and in assay [9]. Also, the result in assay [10], in [11], in [12], in assay [4], in assay [5] and in assay [13] was inactive. The call in assay [15], in assay [6] and in [7] was inactive.
As for `CCCCCCC#CC(=O)OC`, the molecule was called inactive in assay [1], in assay [2], in assay [3], in assay [4], in assay [5] and in [15]. In addition, the molecule was classed as inactive in [6]. For the same molecule, the AC50 in assay [8] was 21.6 µM (active); in [14] it was 5.61 µM (active).
`CCC/C=C/C=O`: the outcome in [1], in [2], in assay [3], in [4], in [5] and in [15] was inactive. The AC50 in [8] is 30.5 µM (active).
`O=C[C@H](O)[C@H](O)[C@H](O)CO`: the outcome in assay [1], in [2], in assay [8], in [4], in assay [5] and in assay [18] was inactive. In addition, the molecule was classed as inactive in assay [14], in [19] and in [7].
